Only some compounds are listed: those with a hit (about 6.5% of all), similar ones and a draw of the others.
HepG2 tox: HepG2 cytotoxicity, counter-screen for TGF-b inhibitors. hit rate 0.76% among 410,000. AID 588856. HepG2 CAGA-GFP viability, ATP luminescence, 18 h. Potency, µM (top dose mostly 46.1 µM), for inactives: at the highest dose activity change, negative = cytotoxicity, usual class: cytotoxic; further: potency means the concentration at half of the fitted maximal effect
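CellTiter-Glo luminescence gave cytotoxicity after 18 hours at 37 degrees C. The cells were HepG2 CAGA-GFP in 1% FBS DMEM, stimulated with 500 pg/mL TGF-beta after compound addition. %Activity was normalised to no-cell wells (complete cell-killing) and DMSO (no toxicity), and curves were fitted and classified.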
HT1080-NT tox: kills 2HG-producing HT-1080-NT fibrosarcoma cells; Potency, µM (series often up to 46.1 µM), inactives show at the highest dose activity, negative = less viability, most hits filed as cytotoxic; HT-1080-NT fibrosarcoma viability, CellTiter-Glo ATP luminescence, 48 h; AID 686970; hit rate 1.6% among 360,000;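 further: NT is the 2HG producing partner of a matched IDH1 knockdown line; potency means the concentration at half of the fitted maximal effect; 0% = DMSO-treated cells and -100% = media-only wells without cells; nearly all actives have a fitted effect of over 55% in size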
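Luminescent CellTiter-Glo readout after 48 hours of compound exposure at 37 degrees C defined viability of HT-1080-NT cells. Activity was normalized to DMSO wells and cell-free media wells; concentration-response curves were fitted and assigned curve classes.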
TGFb SMAD3 inh: TGF-b pathway inhibition. HepG2 CAGA-GFP TGF-b/SMAD3 reporter, GFP fluorescence, 18 h; TGF-beta stimulated, 500 pg/mL final. Potency, µM (series often up to 46.1 µM), for the others: at the top dose activity, negative = inhibition, hits mostly inhibitors. hit rate 1.2% among 410,000. AID 588855; further: potency means the concentration at half of the fitted maximal effect; on the % scale 0 is the no-effect control and ±100 the full control effect; nearly all actives have a fitted effect of over 65% in size
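HEPG2 CAGA-GFP, 1000 cells/well; 2 h settle, 37 C; cpd via pin tool; TGF-b 500 pg/mL final; 18 h, 37 C; GFP imaging ex488/em500-530; %Activity normalised to -TGF-b and +DMSO controls; CRC fit, curve class.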
HT1080 IDH1KD tx: kills HT-1080 cells with IDH1 knockdown. Potency, µM (series often up to 46.1 µM), for inactives: at the highest dose activity, negative = toxicity, hits mostly cytotoxic. HT-1080 IDH1 knockdown viability, ATP luminescence, 48 h. AID 686971. hit rate 2% among 360,000;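 further: potency means the concentration at half of the fitted maximal effect; 0% = DMSO wells and -100% = cell-free medium wells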
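HT-1080-IDH1KD cells (IDH1 knocked down), 750/well in RPMI with 5% FBS, treated with compound 48 h at 37 degrees C. Viability by CellTiter-Glo luminescence, normalised to DMSO and no-cell wells; concentration-response curves classed.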
IL-1B inflam inh: blocks inflammasome-driven IL-1 beta release. hit rate 4.7% among 360,000. THP-1 LPS/ATP IL-1B secretion, AlphaLISA, 16 h; hits give low values. activity change, % at 57.5 µM; in the data active means activity change below about -50%; inconclusive means mostly about -30% to -49%; further: on the % scale 0 is the no-effect control and ±100 the full control effect
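Secreted IL-1B measured by AlphaLISA bead assay after 16 h compound exposure of THP-1 cells; compounds (final up to 57.5 uM) added 1 h before LPS (250 ng/mL) and ATP (1.25 mM) stimulation; lower signal means less secretion.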
Giardia killer: kills Giardia lamblia. activity change, % at 7.66 µM, hits read low. AID 540267. Giardia lamblia trophozoite viability. hit rate 0.15% among 340,000; in the data active means activity change below about -80%; inconclusive means between about -30% and that limit;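 further: parasites exposed to compound for two days anaerobically before the ATP read; on the % scale 0 is the no-effect control and ±100 the full control effect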
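Luminescent ATP signal served as the viability read-out, measured 15-30 min after adding ATP detection reagent to trophozoites that had been incubated with compounds for 48 hrs at 37 deg C anaerobically at 100 cells/well.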
Active calls of the source: *; i = inactive; ? = inconclusive; . = not tested or not shown; [ ] = dose if it differs, or a comment. Unless noted, the call rests on the fitted dose curve; in most records, active means well fitted curve in the direction sought with a large enough effect; inconclusive means small, poorly fitted or top-dose-only effect, or another doubt; inactive means no such curve, though single readings can be large; an effect the other way counts as inactive or inconclusive.

SMILES	HepG2 tox	HT1080-NT tox	TGFb SMAD3 inh	HT1080 IDH1KD tx	IL-1B inflam inh	Giardia killer
Cc1c(C(=O)NCc2cccc(C(F)(F)F)c2)sc(=O)n1Cc1cccc(F)c1	-1%	?	?	?	-62*	.
COc1ccc(Cn2ccnc2)cc1Br	-21%	5%	-21%	-1%	-6	-25
Cc1ccc(NNC(=O)C(=O)N2CCCCC2)cc1	2%	?	9%	4.1µM*	2	-13
CCOC(=O)c1ccccc1NC(=O)c1c(F)c(F)c(F)c(F)c1F	-21%	4%	-8%	6%	-69*	3
Cc1ccc(C(NC(=O)N2CCCCC2)=C(Cl)Cl)cc1F	-8%	-5%	3%	0%	-71*	10
N#C/C(=C\c1cccc(Oc2ccccc2)c1)C(=O)N1CCOCC1	-1%	?	-5%	?	-100*	10
Cc1ccc(S(=O)(=O)Nc2cccc(C(=O)NC3CCN(Cc4ccccc4)CC3)c2)cc1F	-38%	2%	7%	-5%	-66*	6
Cc1ccc(/C=N/n2cnc3sc4c(c3c2=O)CCCC4)o1	-31%	?	-28%	-14%	-58*	-7
O=C(c1ccccc1)N1CCn2c1nc1ccccc12	-2%	-4%	4%	-8%	13	0
CCOc1cc(/C=C2/C(=N)N3N=C(CC)SC3=NC2=O)ccc1OC(=O)c1ccco1	-34%	-12%	8%	-7%	i	-7
O=C(CSc1nc2c(c(=O)n1-c1ccccc1)SCC2)N1CCOCC1	-3%	7%	-1%	0%	-6	2
O=C(NC1CCN(Cc2ccccc2)CC1)C12CC3CC(CC(C3)C1)C2	-10%	-8%	-15%	-8%	19	0
O=C(Cc1nc2ccccc2[nH]c1=O)c1ccccc1	0%	-4%	-21%	-4%	-72*	-9
COc1ccc(C(=O)C(C)OC(=O)CN2C(=O)c3ccccc3C2=O)cc1 (configuration not stated)	-4%	-4%	0%	-2%	3	2
CCCCc1ccc(NC2=NCC(=O)N2CCc2ccccc2)cc1	-13%	?	?	26µM*	?	0
CC(C)NC(=O)c1ccc(Cn2c(SCc3ccc(F)cc3)nc3cccnc32)cc1	-18%	.	-29%	.	.	.
COc1ccc(-c2cc(C)no2)cc1S(=O)(=O)NCCCN1CCCCCC1	-4%	-9%	-26%	-2%	-51*	-9
CCOc1ccccc1-c1cc(C(=O)Nc2ccc(C(=O)O)cc2)c2ccccc2n1	-6%	1%	0%	-5%	24	-15
COc1ccc(OC)c(NC(=O)CSc2ncnc3c2cnn3-c2ccccc2Cl)c1	3%	-22%	-33%	-24%	-79*	-9
Cn1cc(CNCc2ccc(OC(F)(F)F)cc2)c(-c2ccc3c(c2)OCCO3)n1	-52%	21µM*	?	-6%	-25	14
CCc1c(C)sc(NC(=O)CN2CCN(C(=O)c3ccco3)CC2)c1C(=O)OC	-24%	?	0%	?	-79*	?
Cc1cc(C=C2C(=O)c3ccccc3C2=O)c(C)n1-c1ccccc1	-17%	5%[9.24 µM]	-1%	-29%	-15	?
CCOC(=O)c1cc(NC(=O)CNCC(c2ccccc2)N(C)C)cc(C(=O)OCC)c1 (configuration not stated)	-29%	-12%	-3%	-9%	.	-2
CC(C)(C)c1nc(SCC(=O)NC2CCCC2)c2ccccc2n1	-50%	-14%	?	-17%	-62*	3
CCN1C(=S)SC(=O)C1=C1C=C(C)N(CCO)C(C)=C1	-3%	-2%	-8%	?	5	-16
SMILES	HepG2 tox	HT1080-NT tox	TGFb SMAD3 inh	HT1080 IDH1KD tx	IL-1B inflam inh	Giardia killer
Cc1ccnc(NC(=O)C2CCN(S(=O)(=O)c3cccc4nsnc34)CC2)c1	-4%	1%	19%	4%	-53*	-3
O=C(CSc1nc2nn(-c3ccccc3)c(=O)c-2c2n1CCCCC2)Nc1ccc(F)cc1F	-17%	-7%	-11%	1%	-56*	33
CC(C)CC(COCc1ccc(C(F)(F)F)cc1)N1CCN(C(=O)c2ccc(C(F)(F)F)cc2)CCC1=O (configuration not stated)	-52%	?	?	?	-54*	?
CNS(=O)(=O)c1ccc(CCC(=O)N2CCN(c3ccccc3OC)CC2)cc1	-5%	0%	?	9%	-1	?
COc1ccc(N2C(=O)CC(Nc3ccc(C(=O)O)cc3)C2=O)cc1OC (configuration not stated)	4%	-1%	6%	10%	-9	?
CCOC(=O)C(=O)NNc1ccc(F)cc1	5%	12µM*	14%	8.2µM*	-14	-12
Cc1ccc(C(=O)NC2(C(F)(F)F)NC(=O)N(c3ccc(Cl)cc3)C2=O)cc1 (configuration not stated)	-15%	-18%	-10%	-25%	-61*	-15
Cc1ccccc1C(=O)NNC(=O)C(=O)N1CCCCC1	6%	-7%	8%	-6%	24	11
CCOC(=O)c1c(S(=O)(=O)Nc2ccc(F)cc2C)c(C)n(C)c1C	-38%	5%	18%	1%	3	2
O=C(Nc1ccc(SC(F)F)cc1)c1ccc2c(=O)n3c(nc2c1)CCC3	-4%	3.3µM*	-20%	-26%	0	-16
O=S(=O)(c1cccc(NC(=S)N2CCN(c3cccc(Cl)c3)CC2)c1)C(F)F	5%	21µM*	0%	23µM*	?	6
c1ccc(COc2cccc(-c3cc4nc(NCCOc5ccccc5)ccn4n3)c2)cc1	-29%	?	?	?	-30	.
COc1ccccc1/C=C/C=N/NC(=O)CCn1cnc2ccccc21	-7%	10µM*	-1%	15µM*	-7	8
COc1ccc(-c2nc(CSCC(=O)N3CCN(c4cc(Cl)ccc4C)CC3)c(C)o2)cc1	-34%	.	18µM*	.	.	.
C/C(=N\N=C(N)N)c1ccc(Cl)cc1Cl	-50%	13µM*	?	21µM*	-92*	-17
O=C(c1ccccc1Cc1ccccc1)N1CCN(S(=O)(=O)c2ccccc2Br)CC1	0%	3%	-14%	2%	-61*	-9
